Measurements from PubChem BioAssay (EPA / NIEHS).
Values joined by “and” are separate entries in the source; they are usually repeats but may differ in a detail not shown here. Identical values can stand only once. Results filed as inconclusive are left out. More than one record can exist for a structure, and the calls need not agree. Active and inactive are the calls of the source. Rule for the calls: active = hit-call score of the fitted dose curve at least 0.9, where 1 is the maximum; inconclusive = response in the unintended direction; inactive = score below 0.9.

Target: Retinoic acid receptor RXR-alpha (Homo sapiens) (UniProt P19793)
Experiment: OT_NURR1_NURR1RXRa_0480: Odyssey Thera (OT) 8-hour HEK293T Protein Complementation Assay for Nurr1/retinoid X receptor (RXR) (AID 2283385)
Description: OT_NURR1_NURR1RXRa_0480 is a cell-based assay that uses HEK293T, a human kidney cell line, with measurements taken at 8 hours after chemical dosing in a 384-well plate.OT_NURR1_NURR1RXRa_0480 is one of one assay component(s) measured or calculated from the OT_NURR1_NURR1RXRa_0480 assay. It is designed to make measurements of protein fragment complementation, a form of binding reporter, as detected with fluorescence intensity signals by Protein-fragment Complementation technology.Data from the assay component OT_NURR1_NURR1RXRa_0480 was analyzed into 1 assay endpoint. This assay endpoint, OT_NURR1_NURR1RXRa_0480, was analyzed in the positive analysis fitting direction relative to DMSO as the negative control and baseline of activity. Using a type of binding reporter, measures of receptor for gain-of-signal activity can be used to understand the binding at the pathway-level as they relate to the gene RXRA. Furthermore, this assay endpoint can be referred to as a primary readout, because the performed assay has only produced 1 assay endpoint. To generalize the intended target to other relatable targets, this assay endpoint is annotated to the nuclear receptor intended target family, where the subfamily is non-steroidal.
Protein-fragment complementation assay, or PCA, is a method for the identification and quantification of protein-protein interactions. In the PCA, the proteins of interest ("bait" and "prey") are each covalently linked to fragments of a third protein (e.g. DHFR, which acts as a "reporter"). Interaction between the bait and the prey proteins brings the fragments of the reporter protein in close proximity to allow them to form a functional reporter protein whose activity can be measured.

Sequence of Retinoic acid receptor RXR-alpha (Homo sapiens) (P19793 whole entry, looked up): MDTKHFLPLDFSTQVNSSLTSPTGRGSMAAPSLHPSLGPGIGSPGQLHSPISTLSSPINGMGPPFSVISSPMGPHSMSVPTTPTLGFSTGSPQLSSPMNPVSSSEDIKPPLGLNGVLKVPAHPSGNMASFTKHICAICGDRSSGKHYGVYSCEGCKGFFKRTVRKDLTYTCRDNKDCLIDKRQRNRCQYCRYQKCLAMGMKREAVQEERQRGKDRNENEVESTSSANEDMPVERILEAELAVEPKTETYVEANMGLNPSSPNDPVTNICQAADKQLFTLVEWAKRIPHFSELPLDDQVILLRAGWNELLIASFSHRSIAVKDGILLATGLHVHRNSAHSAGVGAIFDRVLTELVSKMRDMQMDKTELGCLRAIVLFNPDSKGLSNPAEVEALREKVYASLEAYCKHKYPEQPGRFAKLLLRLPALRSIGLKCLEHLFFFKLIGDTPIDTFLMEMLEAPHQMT

SMILES	outcome	AC50
CCC(C)(C)C(=O)OC1=C(c2ccc(Cl)cc2Cl)C(=O)OC12CCCCC2	inactive	
O=C(O)CCCOc1ccc(Cl)cc1Cl	inactive	
O=C(O)C(F)(F)C(F)(F)C(F)(F)C(F)(F)C(F)(F)C(F)(F)C(F)(F)F	inactive	
CCc1ccc(C(=O)NN(C(=O)c2cc(C)cc(C)c2)C(C)(C)C)cc1	inactive	
CC(C)OC(=O)Nc1cccc(Cl)c1	inactive	
CC1(C)C(C=C(Cl)Cl)C1C(=O)OC(C#N)c1ccc(F)c(Oc2ccccc2)c1 (stereo not drawn)	inactive	
CC[C@H](C)[C@H]1O[C@]2(C=C[C@@H]1C)C[C@@H]1C[C@@H](C/C=C(\C)[C@@H](O[C@H]3C[C@H](OC)[C@@H](O[C@H]4C[C@H](OC)[C@@H](O)[C@H](C)O4)[C@H](C)O3)[C@@H](C)/C=C/C=C3\CO[C@@H]4[C@H](O)C(C)=C[C@@H](C(=O)O1)[C@]34O)O2 (tested in a mixture with another compound)	inactive	7.4 µM (active)
C#CCN1C(=O)COc2cc(F)c(N3C(=O)C4=C(CCCC4)C3=O)cc21	inactive	
CC(C)N(C(=O)COc1nnc(C(F)(F)F)s1)c1ccc(F)cc1	inactive	
N#Cc1c(Cl)c(Cl)c(Cl)c(C#N)c1Cl		0.0765 µM (active)
CCCN(CCOc1c(Cl)cc(Cl)cc1Cl)C(=O)n1ccnc1		11.9 µM (active)
CCC(C)(NC(=O)c1cc(Cl)c(C)c(Cl)c1)C(=O)CCl (stereo not drawn)	inactive	
CNC(=O)Oc1ccccc1OC(C)C	inactive	
N#CN	inactive	
COP(=S)(OC)Oc1ccc([N+](=O)[O-])cc1	inactive	
CNC(=O)/C=C(\C)OP(=O)(OC)OC	inactive	
Clc1ccccc1-c1nnc(-c2ccccc2Cl)nn1	inactive	
COP(=S)(OC)Oc1ccc(SC)c(C)c1	inactive	

SMILES	outcome	AC50
CCC(C)Nc1c([N+](=O)[O-])cc(C(C)(C)C)cc1[N+](=O)[O-] (stereo not drawn)		84.6 µM (active) and 73.7 µM (active)
Oc1ccc(Cl)cc1Cc1ccccc1	inactive	
CCOCN(C(=O)CCl)c1c(C)cccc1CC	inactive	0.654 µM (active)
Oc1cc(Cl)ccc1Oc1ccc(Cl)cc1Cl		11.9 µM (active) and 11.6 µM (active)
CC(C)(C)C(O)C(Oc1ccc(Cl)cc1)n1cncn1 (stereo not drawn)	inactive	
O=C(O)COc1ccc(Cl)cc1Cl	inactive	
CCOC1Oc2ccc(OS(C)(=O)=O)cc2C1(C)C (stereo not drawn)	inactive	
O=C(NC(=O)c1c(F)cccc1F)Nc1ccc(OC(F)(F)C(F)OC(F)(F)F)c(Cl)c1 (stereo not drawn)	inactive	
CCN(CC)C(=O)SCc1ccc(Cl)cc1	inactive	
COP(=O)(OC)OC=C(Cl)Cl	inactive	
O=[N+]([O-])c1c(Cl)c(Cl)c(Cl)c(Cl)c1Cl	inactive	
O=[N+]([O-])/N=C1\NCCN1Cc1ccc(Cl)nc1	inactive	
Cc1[nH]c(=O)n(C(C)(C)C)c(=O)c1Cl	inactive	
CNC(=O)CSP(=S)(OC)OC	inactive	
O=S(=O)(O)C(F)(F)C(F)(F)C(F)(F)C(F)(F)C(F)(F)C(F)(F)C(F)(F)C(F)(F)F	inactive	
CCCN(CCC)c1c([N+](=O)[O-])cc(C(F)(F)F)cc1[N+](=O)[O-]	inactive	
OCCOc1ccccc1	inactive	
ClC1C(Cl)C(Cl)C(Cl)C(Cl)C1Cl (stereo not drawn)	inactive	
